# This is one part of a sample in which hits are shown more often than they occur.
# nsP2pro primary: Primary qHTS for inhibitors of NSP2Pro chikungunya virus (CHIKV); FRET peptide cleavage, nsP2pro, fluorescence 1 h; Potency, µM (doses to about 24.9 µM), for inactives: at the top dose activity change, negative = inhibition, usual class: inhibitors; 1.1% of 31,000 active; AID 1964107, 2024; further: nearly all actives have a fitted effect of over 60% in size
#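 Purified recombinant nsP2pro (150 nM final) in 10 mM Tris-HCl pH 8.0 with 0.01% Tween 20 was preincubated 15 min at room temperature with compound (7 concentrations, up to 25 uM). FRET peptide 2 substrate (2.5 uM final) was then added; fluorescence was read after 1 h.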
# CHIKV nsP2 cell: Secondary cell base assay for inhibitors of NSP2Pro Chikungunya virus (CHIKV). shares compounds with nsP2pro primary. cell-based CHIKV nsP2 protease reporter assay. Potency, µM (doses to about 51.1 µM), inactives show at the top dose activity change, negative = inhibition, actives largely listed as inhibitors. 10% of 450 active; further: nearly all actives have a fitted effect of over 70% in size
# NSP2 full ctr: Selectivity profile for inhibitors of NSP2Pro chikungunya virus (CHIKV): Full length NSP2 enzyme counterscreen (CHIKV-NSP2); Full-length CHIKV NSP2 protease enzymatic counterscreen; AID 1964101, 2024; 39% of 410 active; Potency, µM (titrated, usually from 50.7 µM), for inactives: top-dose activity change, negative = inhibition, most hits filed as inhibitors; shares compounds with nsP2pro primary; further: nearly all actives have a fitted effect of over 65% in size
# Furin counter: Selectivity profile for inhibitors of NSP2Pro chikungunya virus (CHIKV): Human furin counterscreen; shares compounds with nsP2pro primary; Recombinant human furin enzymatic counterscreen, fluorogenic substrate; Potency, µM (series often up to 50.6 µM), for inactives: top-dose activity change, negative = inhibition, usual class: inhibitors; 6% of 410 active
# NS23 peptide cs: Selectivity profile for inhibitors of NSP2Pro chikungunya virus (CHIKV): Endogenous NS2/3 peptide Counterscreen; shares compounds with nsP2pro primary; Purified CHIKV nsP2 protease, endogenous NS2/3 peptide cleavage; Potency, µM (titrated, usually from 51 µM), for inactives: top-dose activity change, negative = inhibition, most hits filed as inhibitors; 34% of 410 active; AID 1964103, 2024; further: nearly all actives have a fitted effect of over 55% in size
# Papain cs: Selectivity profile for inhibitors of NSP2Pro chikungunya virus (CHIKV): Papain Counterscreen; shares compounds with nsP2pro primary; purified papain protease activity, enzymatic inhibition; Potency, µM (doses to about 51 µM), for inactives: at the highest dose activity change, negative = inhibition, usual class: inhibitors; 5% of 410 active; AID 1964104, 2024
# Target sequence (P00784 whole entry, looked up): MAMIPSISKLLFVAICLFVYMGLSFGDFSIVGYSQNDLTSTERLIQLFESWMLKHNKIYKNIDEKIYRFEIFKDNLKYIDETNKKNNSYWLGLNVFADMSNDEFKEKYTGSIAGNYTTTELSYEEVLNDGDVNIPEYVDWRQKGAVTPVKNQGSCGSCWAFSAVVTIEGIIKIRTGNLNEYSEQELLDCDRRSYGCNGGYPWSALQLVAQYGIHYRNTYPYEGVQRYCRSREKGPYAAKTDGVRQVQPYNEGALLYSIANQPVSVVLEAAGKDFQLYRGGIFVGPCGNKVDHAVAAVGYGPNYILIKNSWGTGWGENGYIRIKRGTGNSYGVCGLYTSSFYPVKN
# nsP2pro confirm: Confirmatory qHTS for inhibitors of NSP2Pro chikungunya virus (CHIKV); shares compounds with nsP2pro primary; CHIKV nsP2 protease enzymatic activity, qHTS; Potency, µM (titrated, usually from 25.5 µM), inactives show top-dose activity change, negative = inhibition, hits mostly inhibitors; 43% of 410 active; further: nearly all actives have a fitted effect of over 75% in size
# HCV NS3 4A cs: Selectivity profile for inhibitors of NSP2Pro chikungunya virus (CHIKV): NS34A-HCV Counterscreen; shares compounds with nsP2pro primary; HCV NS3/4A protease biochemical counterscreen; Potency, µM (series often up to 50.9 µM), actives largely listed as inhibitors; 20% of 410 active; further: nearly all actives have a fitted effect of over 55% in size
# Active calls of the source: *; i = inactive; u = inconclusive; [ ] = another dose, or the depositor's remark. The call rests on the fitted dose curve. On the % scale 0 is the no-effect control and ±100 the full control effect; potency means the concentration at half of the fitted maximal effect.
SMILES,nsP2pro primary,others
COCCNC(=O)Nc1ccc2nc(-c3cccs3)c(-c3cccs3)nc2c1,u,CHIKV nsP2 cell=-4%;NSP2 full ctr=34%;Furin counter=-10%;NS23 peptide cs=-10%;Papain cs=49%;nsP2pro confirm=8%;HCV NS3 4A cs=i
Cc1cccc2c3c(ccc12)C1=C(C(=O)C3=O)[C@@H](C)CO1,u,CHIKV nsP2 cell=-15%;NSP2 full ctr=10µM*;Furin counter=-16%;NS23 peptide cs=u;Papain cs=u;nsP2pro confirm=10µM*;HCV NS3 4A cs=i
NC(=O)N/N=C/c1ccc([N+](=O)[O-])o1,-26%,
O=C(Nc1ccc(-c2nc3ccccc3[nH]2)cc1)c1ccc2ncccc2c1,0%,
Cc1ccc(CNc2ncnc3ccc(-c4ccoc4)cc23)o1,i,
CC(C)C(=O)N1Cc2ccccc2NC(=O)C12CCNC2 (centres undefined),-8%[39.2 µM],
O=C(c1ccc(Br)o1)N1C[C@@H](CO)[C@H](c2ccncc2)C1,i,
CCN1CCN(c2ncc3c(n2)CCN(Cc2ccc(Br)s2)C3)CC1,46%,
CNC(=O)c1cc(C2CC2)nc2c1c(C1CCCN1C(=O)c1ccc(C(F)(F)F)cc1)nn2C (centres undefined),1%,
Cc1cn2nc(-c3cc(=O)n4cc(N5CCNC6(CC6)C5)ccc4n3)cc(C)c2n1,13%,
Cc1ccc(Nc2ncc(C(=O)N3CCN(c4cccc(Cl)c4)CC3)c3ccccc23)cc1Cl,-20%,
Cc1cccc(CSc2nc3cccnc3n2Cc2ccc(C(=O)NCc3ccco3)cc2)c1,-9%,
Cc1cc(C)nc(NC(=S)N2CCN(c3cncc4ccccc34)CC2)c1,-4%,
COc1cc(CCO)ccc1O[C@@H]1O[C@H](CO)[C@@H](O)[C@H](O)[C@H]1O,u,CHIKV nsP2 cell=-6%[33.5 µM];NSP2 full ctr=-27%[33.5 µM];Furin counter=8%[33.5 µM];NS23 peptide cs=-8%[33.5 µM];Papain cs=-7%[33.5 µM];nsP2pro confirm=u;HCV NS3 4A cs=i
Cc1cc(-c2nnc3n2CCCCC3)c(C)n1-c1cccnc1,-5%,
O=S(=O)(Nc1nccs1)c1ccc(Nc2nc(-c3ccc(F)cc3)cs2)cc1,i,
CCCCCS(=O)(=O)c1oc(-c2cccs2)nc1S(=O)(=O)c1ccc(C)cc1,-16%,
COC(=O)N1CCCCC12Cc1ccccc1NC2=O (centres undefined),-4%[39.2 µM],
CC(=O)N[C@@H](Cc1c[nH]c2ccccc12)C(=O)N[C@@H](CCC(=O)O)C(=O)N[C@@H](Cc1cnc[nH]1)C(=O)N[C@@H](CC(=O)O)C(=O)Nc1ccc2c(C(F)(F)F)cc(=O)oc2c1,-13%,
Oc1cccc(O)c1O,8.8µM*,CHIKV nsP2 cell=-19%;NSP2 full ctr=15µM*;Furin counter=-15%;NS23 peptide cs=8.2µM*;Papain cs=-12%;nsP2pro confirm=1.8µM*;HCV NS3 4A cs=3.3µM*
CC(C)N[C@@H]1CCn2c(=O)[nH]c3cccc(c32)[C@H]1O,11µM*,

# Bioassay records (PubChem BioAssay)
